HTR5A ag ctr: activates human HTR5A in OPRM1-OPRD1 agonist counter-screen. AID 504692. activation, % at 9.3 µM. HTR5A agonist assay, luminescence, cell-based. 340,000 tested, 0.61% active. P47898; in the data active = activation mostly above about 9.5%, no sharp cut-off; inactive = mostly below about 7.6%;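 note: 0% = cells with vehicle only and 100% = reference agonist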
Target sequence (P47898 whole entry, looked up): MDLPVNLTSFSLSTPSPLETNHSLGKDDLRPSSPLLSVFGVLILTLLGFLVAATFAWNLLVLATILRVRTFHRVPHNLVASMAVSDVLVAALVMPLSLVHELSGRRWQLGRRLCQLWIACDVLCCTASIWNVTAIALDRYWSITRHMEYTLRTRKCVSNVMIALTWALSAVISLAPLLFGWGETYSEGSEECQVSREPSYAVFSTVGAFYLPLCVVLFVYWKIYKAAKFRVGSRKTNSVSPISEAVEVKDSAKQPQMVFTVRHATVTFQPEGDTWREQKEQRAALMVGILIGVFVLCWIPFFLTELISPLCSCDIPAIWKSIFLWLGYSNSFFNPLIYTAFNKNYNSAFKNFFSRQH
OPRM1-OPRD1 inv: mu-delta opioid heterodimer inverse agonism; P35372+P41143; cell-based MOR-DOR heterodimer luminescence; inhibition, % at 9.3 µM; 340,000 tested, 0.21% active; AID 504357; in the data active = inhibition above about 22%, passing the limit was not always enough;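 note: 0% = cells with DMSO and 100% = wells without cells with DMSO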
OPRM1-OPRD1 ag: OPRM1-OPRD1 heterodimerization agonism. activation, % at 9.3 µM. 340,000 tested, 0.3% active. cells, luminescence. P35372+P41143; in the data active = activation above about 18%;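 note: 0% = vehicle-treated cells and 100% = reference agonist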
HTR5A inv ag: counter-screen for OPRM1-OPRD1 inverse agonists: human HTR5A inverse agonism; P47898; HTR5A cell line, luminescence; inhibition, % at 9.3 µM; 340,000 tested, 0.083% active; AID 504634; in the data active = inhibition mostly above about 23%, no sharp cut-off; inactive = mostly below about 18%;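 note: 0% = cells with DMSO and 100% = no-cell wells with DMSO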
* marks the source's active call; other numbers are inactive results. Only some compounds are listed: those with a hit (about 1.1% of all), similar ones and a draw of the others.

SMILES	HTR5A ag ctr	OPRM1-OPRD1 inv	OPRM1-OPRD1 ag	HTR5A inv ag
CC(Sc1nc2ccccc2c(=O)n1CC1CCCO1)C(=O)Nc1ccc(S(N)(=O)=O)cc1 (stereo not given)	-6	2	0	15
C=CCOC(=O)c1sc(NC(=O)c2ccc(OC)cc2)nc1C	-4	3	-1	8
O=C(NCC(c1ccc(F)cc1)N1CCOCC1)c1ccccc1F (stereo not given)	12*	17	-3	-36
CC(C)S(=O)(=O)c1csc(NC(=O)Nc2cc(Cl)ccc2Cl)c1Cl	0	-17	3	4
O=[N+]([O-])c1ccccc1/C=C/C=N/n1c(-c2ccccc2)n[nH]c1=S	13*	-21	3	-35
Cc1ccc(S(=O)(=O)N2CCN(C(=O)c3cc(S(=O)(=O)N4CCOCC4)ccc3Cl)CC2)c(C)c1	13*	7	-2	-18
O=c1n(-c2ccccc2)c(=O)n2n1CCC2	10*	13	-2	10
CCOC(=O)c1c(SCCN2CCCC2)n(-c2ccccc2)c(=S)n(-c2ccccc2)c1=O	-4	58*	-12	14
NC(CSC(c1ccccc1)(c1ccccc1)c1cccc2ccccc12)C(=O)O (stereo not given)	5	-92	21*	-21
O=C(NC1CCCCC1)C(c1cccnc1)N(C(=O)CCl)c1cccc(Cl)c1 (stereo not given)	36*	-183	35*	-76
Cc1ccc(C(=O)N2CCN(C)CC2)cc1S(=O)(=O)N1CCCCCC1	6	8	-1	0
O=S(=O)(Nc1cccc(-c2nc3cccnc3s2)c1)c1ccc2c(c1)OCCO2	13*	-12	2	2
O=C(O)c1ccc(NC2=C/C(=N/S(=O)(=O)c3ccccc3)c3ccccc3C2=O)cc1	-3	-144	28*	25
CCn1c(N2CCN(S(=O)(=O)c3ccccc3C(F)(F)F)CC2)nc2ccccc21	13*	-12	2	-62
O=C(CCN1C(=O)/C(=C/c2ccccc2)SC1=S)NCCc1ccc(O)cc1	14*	-61	11	-55
COc1ccc(-c2noc(N3CCC(C(=O)Nc4cc(OC)c(OC)c(OC)c4)CC3)n2)cc1	2	3	-1	-11
COc1ccccc1N1CCN(C(=O)c2sc3ncnc(N4CCN(c5ccccn5)CC4)c3c2C)CC1	1	1	0	-3
CC(OC(=O)Cn1[nH]c(=O)c2ccccc2c1=O)C(=O)Nc1ccc(Cl)cn1 (stereo not given)	-3	9	-2	7
O=C(CCc1ccccc1)NC(c1cccs1)c1cc(Cl)c2cccnc2c1O (stereo not given)	13*	-17	3	-37
CSc1ccc(C(=O)C2CCCN(C(=O)c3ccc4c(c3)no[n+]4[O-])C2)cc1 (stereo not given)	1	-49	10	19
Cc1cccc(NC(=O)COC(=O)COc2ccc3c(c2)CCC3)c1	1	-11	3	3
O=C(NC1CCCC1)C1CCN(C(=O)c2ccc(Cl)cc2Cl)CC1	-1	-7	1	2
O=C(O)c1cccc(N2C(=O)C3CC=C(Cl)CC3C2=O)c1 (stereo not given)	11*	6	-1	-30
COc1ccc2c(c1)CC/C2=N\OC(=O)c1ccccc1C	5	-11	2	-3
Cn1c(=O)c2c(nc(NCc3ccco3)n2C/C=C/c2ccccc2)n(C)c1=O	11*	-41	8	-39
SMILES	HTR5A ag ctr	OPRM1-OPRD1 inv	OPRM1-OPRD1 ag	HTR5A inv ag
Cc1ccc(C)c(S(=O)(=O)N2CCN(CC(=O)NC(C)c3ccccc3)CC2)c1 (stereo not given)	5	-82	16	-19
O=C(COc1ccccc1Cl)NNC(=O)c1ccc2nc[nH]c2c1	-8	14	-3	19
O=C(CNc1ccccc1)N/N=C/c1c[nH]c2ccccc12	13*	5	-1	-30
O=C(Cn1nnc2ccccc21)OCC(=O)c1ccccc1	1	17	-3	5
CCN1CCN(C(CNS(=O)(=O)c2ccc(Br)cc2)c2cccnc2)CC1 (stereo not given)	12*	14	-3	8
O=C(NC(c1ccccc1)c1c(O)ccc2ccccc12)c1ccccc1Cl (stereo not given)	11*	-55	10	1
O=C1c2ccccc2N(Cc2ccc(Cl)cc2)C2=NCCN12	11*	4	-1	-28
COc1ccccc1N=C(C)C1=C(O)CC(c2ccccc2)CC1=O (stereo not given)	8.9*	1	0	-59
Cc1ccc(S(=O)(=O)N2CCC(C(=O)Nc3ccc(N4CCOCC4)cc3)CC2)cc1C	6	13	-2	-7
COc1ccccc1C(CNc1nc(C(F)(F)F)nc2ccccc12)N(C)C (stereo not given)	12	-22	4	16
Cn1ccnc1SCC(=O)NC1(C#N)CCCCC1	-2	13	-2	-1
CCCn1c(N)c(C(=O)CSc2n[nH]c(-c3ccc(C)cc3)n2)c(=O)[nH]c1=O	-1	7	-1	10
Oc1cccc2c(NC(=S)Nc3ccc(SC(F)F)cc3)cccc12	-2	-36	6	5
Cc1nc2cc(NC(=O)c3cccc(S(C)(=O)=O)c3)ccc2o1	-4	1	0	-20
O=C(/C=C/c1ccco1)OCC(=O)c1cccc([N+](=O)[O-])c1	1	29*	-5	-3
N#Cc1c(C(F)(F)F)cc(-c2ccccc2Cl)[nH]c1=O	12*	-5	1	-20
CNC(=O)C(=O)NCC1OCCCN1S(=O)(=O)c1cccs1 (stereo not given)	4	5	-1	1
COC(=O)[C@@H]1[C@@H](C#N)C2(c3ccccc3-c3ccccc32)N(c2ccc(Cl)cc2)N1C#N	8.7*	-52	10	-9
Cc1cccn2c(=O)c(/C=C(\C#N)C(N)=O)c(N3CCN(Cc4ccc5c(c4)OCO5)CC3)nc12	11*	5	-1	-40
COc1ccc(C(=O)Nc2ccccc2[N+](=O)[O-])cc1S(=O)(=O)N1CCOCC1	-4	12	-4	10
COc1ccc(C)cc1S(=O)(=O)N1CCN(C/C=C/c2ccccc2)CC1	-7	-4	1	18
CCOC(=O)C1(Cc2ccccc2)CCN(Cc2cn(CC(=O)OC)c3ccccc23)CC1	-3	0	0	20
CCCNC(=O)C(Cc1ccccc1)NC(=O)c1ccccc1 (stereo not given)	-3	11	-2	4
O=C(c1ccc2c3c(cccc13)CC2)C1CCCN(C(=O)c2ccc(=O)[nH]c2)C1 (stereo not given)	13*	-6	1	-35
CCNC(=O)C1CC(=O)N(Cc2ccc3c(c2)OCO3)C(=Nc2ccc(OCC)cc2)S1 (stereo not given)	9.0*	2	0	-6
CCn1cc(C(=O)N[C@H](C(=O)NCCCN2CCOCC2)C(C)C)c(=O)c2cc3c(cc21)OCO3	-8	19	-4	0
CCN(CC)CCN(C(=O)/C=C/c1cccs1)c1nc2ccc(C)cc2s1	13*	-20	4	-17
COc1ccc(C(=O)NC2CCN(CC(=O)Nc3cccc(OC)c3)CC2)cc1	-3	16	-3	13
CC1CN(C(=O)CCS(=O)(=O)c2ccccc2)CC(C)O1 (stereo not given)	14*	8	-2	1
Cc1sc2nc(CN3CCN(c4ccc(O)cc4)CC3)[nH]c(=O)c2c1C	12*	5	-1	-39

Source: PubChem BioAssay
